Data from PubChem BioAssay AID1565 (Sanford-Burnham Center for Chemical Genomics, 2009).
The whole screen tested about 290,000 compounds, of which about 3,200 (1.1%) were called active. The sample as a whole holds a higher share of actives than the screen did. Unmarked numbers belong to inactive results. No stated cut-off is given here; in the data, active means inhibition above about 60%; inactive means the rest.

The compounds below were run against Phosphoethanolamine/phosphocholine phosphatase (Homo sapiens) (UniProt Q8TCT1) (assay: PubChem AID 1565). Conditions: recombinant PHOSPHO1, absorbance phosphatase assay; at 13.3 µM; active compounds read high.
Phosphoethanolamine/phosphocholine phosphatase (Homo sapiens), sequence (Q8TCT1 whole entry, looked up): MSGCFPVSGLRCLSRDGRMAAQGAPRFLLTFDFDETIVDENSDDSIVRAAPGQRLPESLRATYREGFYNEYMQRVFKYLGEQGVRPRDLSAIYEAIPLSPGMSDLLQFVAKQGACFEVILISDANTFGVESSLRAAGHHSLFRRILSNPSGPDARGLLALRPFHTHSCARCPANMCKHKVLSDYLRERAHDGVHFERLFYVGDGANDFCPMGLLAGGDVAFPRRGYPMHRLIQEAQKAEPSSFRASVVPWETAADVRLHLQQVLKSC
In the case of CCCNC(=O)NC(=O)COC(=O)CC(NC(N)=O)c1ccc(Cl)cc1 (stereo not drawn), the inhibition is reported as -17.2%.
For O=c1[nH]c2ccc(S(=O)(=O)N3CCCC3)cc2[nH]1, the inhibition was 39.1%.
Cc1cccc(NC(=O)c2cccc(C(F)(F)F)c2)c1 was tested, and the inhibition was 66.2% (active).
With Cc1ccc(CNC(=O)CN2CCN(Cc3ccc(Cl)cc3)C2=O)cc1 the inhibition was 4.8%.
In the case of O=C(CSc1nc2ccc(Nc3nc(N4CCOCC4)nc(N4CCOCC4)n3)cc2s1)NCc1ccco1, the inhibition is reported as 16.2%.
COc1ccc(C(=O)OCC(=O)NCCCc2ccccc2)cc1OC gave an inhibition of 17.9%.
With COc1cc(C(=O)OC2CCOC2=O)c([N+](=O)[O-])cc1OC (stereo not drawn) the inhibition was 32.3%.
COc1ccc(-n2cnnc2SCC(=O)Nc2cccc([N+](=O)[O-])c2)cc1 showed an inhibition of -3.1%.
O=C(Nc1ccc(C2CC2(Cl)Cl)cc1)c1cccc([N+](=O)[O-])c1 (stereo not drawn) was tested, and the inhibition was -31.5%.
For NS(=O)(=O)c1ccc(CCNC(=S)Nc2ccc(S(N)(=O)=O)cc2)cc1, the inhibition was 78.5% (active).
O=C1/C(=C/c2ccc(F)cc2)SC(=S)N1CCCC(=O)N1CCCCC1CCO (stereo not drawn) was tested, and the inhibition was 38.5%.
COC(=O)c1cc(C(=O)NC(C)C2CC3CCC2C3)cc([N+](=O)[O-])c1 (stereo not drawn) was tested, and the inhibition was 26.5%.
C=CCn1c(-c2ccccc2OCC)n[nH]c1=S was tested, and the inhibition was -30.9%.
Cc1ccccc1CCNC(=O)C1CCC(=O)N(Cc2ccc(Cl)cc2)C1 (stereo not drawn) was tested, and the inhibition was 27%.
In the case of CCN(CC(=O)NCc1cccs1)C(=O)c1ccccc1F, the inhibition is reported as 16.3%.
With O=C(CSc1nnc(-c2cccnc2)n1Cc1ccco1)c1ccc(Cl)c(Cl)c1 the inhibition was 71.1% (active).
With Cc1nn(CCCC(=O)NCc2ccccc2Cl)c(=O)c2nccn12 the inhibition was 35.7%.
With CCOC(=O)C1=C(CN2CCc3ccccc32)NC(=O)NC1c1ccc(Cl)cc1 (stereo not drawn) the inhibition was 18.7%.
For S=c1[nH]cc(-c2ccc(Cl)cc2)n1-c1ccccc1, the inhibition was 69.5% (active).
Cc1ccc2[nH]c(=O)c(CC(=O)O)c(-c3ccccc3)c2c1 gave an inhibition of 7.8%.
In the case of Cc1ccc(S(=O)Cc2ccc(C(=O)N3CCN(C4CCCCC4)CC3)o2)cc1 (stereo not drawn), the inhibition is reported as 26.1%.
Work on Cc1cccc(CNS(=O)(=O)c2ccc(-c3cnc(C4CC4)o3)cc2)c1 yielded an inhibition of 32.9%.
Compound CCCCCN(C(=O)CCC(=O)OCC(=O)NCc1ccc(OC)cc1)c1c(N)n(CCCC)c(=O)[nH]c1=O has an inhibition of 36.6%.
Compound O=C(c1ccccc1)N1CCC(CC2CC(c3ccc(Cl)cc3)=NO2)(C(=O)NCC2CCCCC2)CC1 (stereo not drawn) has an inhibition of -1.7%.
Work on O=C(CN1CCN(c2ccccc2)CC1)Nc1ccc(F)cc1 yielded an inhibition of 27%.
CCc1ccc(-c2cc3c(=O)n(CC(=O)NCCCN4CCN(Cc5ccccc5)CC4)nc(C)n3n2)cc1 gave an inhibition of 26.1%.
In the case of CC(C)CCNC(=O)c1ccc2c(Cl)c3c(nc2c1)CCC3, the inhibition is reported as 23.9%.
Cc1cc(C)nc(SCC(=O)c2ccc(Cl)cc2)n1 gave an inhibition of 27%.
COc1ccc(C(=O)CSc2nnc(COc3ccccc3)n2Cc2ccco2)cc1 was tested, and the inhibition was 91.7% (active).
For C(=C\c1ccccc1)/CSc1nnc(-c2cccnc2)n1Cc1ccco1, the inhibition was 70.5% (active).
For N#Cc1ccccc1S(=O)(=O)N1CCN(C(=O)c2cc(-c3ccccc3)nn2-c2ccccc2)CC1, the inhibition was 14.5%.
Work on O=C(C1CC(=O)N(c2ccc(F)cc2)C1)N1CCN(c2ccccc2)CC1 (stereo not drawn) yielded an inhibition of 42.6%.
For COc1ccc(-c2noc(CCCC(=O)NC3CCCC3)n2)cc1OC, the inhibition was 18.5%.
O=c1c2ccccc2nnn1CSc1nnnn1-c1ccccc1 gave an inhibition of 8%.
For Fc1ccc(OCc2nn3c(Cn4nnc5ccccc54)nnc3s2)cc1, the inhibition was 82.3% (active).
For N#Cc1c(N2CCCCC2)nc(N)c2c(N)nc(SCC(=O)O)cc12, the inhibition was 60.8% (active).
For COc1cccc(NC(=O)c2nn(C34CC5CC(CC(C5)C3)C4)cc2[N+](=O)[O-])c1, the inhibition was 6.2%.
O=C(CNC(=O)c1ccccc1)NCC(=O)OCc1ccc(Cl)cc1 was tested, and the inhibition was 62.3% (active).
With CC1CCC(NC(=O)CN(C)S(=O)(=O)c2ccc3c(c2)c(=O)n(C)c(=O)n3C)CC1 (stereo not drawn) the inhibition was 58.3%.
For CCOc1ccccc1Nc1nnc(SCC(=O)Nc2cc(C)on2)s1, the inhibition was 61.5% (active).
Work on CCn1c(Cc2ccccc2)nnc1SCc1nc2ccccc2c(=O)[nH]1 yielded an inhibition of 6.3%.
With S=C(NCCc1ccccc1)Nc1ccccc1 the inhibition was 22.6%.
In the case of Cn1cc(CN2CCC(C(O)CCc3ccccc3)CC2)c(-c2ccccc2F)n1 (stereo not drawn), the inhibition is reported as 28.2%.
O=C(N/N=C/c1ccccn1)c1cccc(NC(=O)c2ccc(Cl)cc2)c1 gave an inhibition of 41.5%.
CC(C)Cc1nnc(NC(=O)CN2C(=O)NC3(CCCCC3)C2=O)s1 gave an inhibition of 24%.
With CC(=O)c1cc(C#N)c(SCC(=O)Nc2nccs2)nc1C the inhibition was 28.8%.
Work on Cc1ccc(C(=O)c2c(NC(=O)c3ccncc3)sc3c2CCCC3)cc1 yielded an inhibition of 9.7%.
Cc1ccc(S(=O)(=O)N2CCN(C(=O)N3CCOCC3)CC2)c(C)c1 gave an inhibition of -7.3%.
With CCOC(=O)c1c(NC(=O)CSc2nccc(=O)[nH]2)sc(C)c1C the inhibition was 22.2%.
With Nc1ccc(-c2nnc(-c3ccccc3)o2)cc1 the inhibition was 4.2%.
Compound COc1ccc(S(=O)(=O)N2CCOC2CNC(=O)C(=O)NCc2ccncc2)cc1C (stereo not drawn) has an inhibition of 19.8%.
COc1ccc(S(=O)(=O)NNC(=O)Nc2ccc(C)cc2)c(OC)c1 showed an inhibition of 21.8%.
In the case of Cc1ccc(C(=O)N2CCC(n3nccc3NC(=O)Nc3cccc(F)c3)CC2)cn1, the inhibition is reported as 64% (active).
Compound O=C(COC(=O)c1ccc(F)cc1)NCCCc1ccccc1 has an inhibition of 24.1%.
For Cc1cc(C)cc(NC(=O)C2CCCN2S(=O)(=O)c2cccc3cccnc23)c1 (stereo not drawn), the inhibition was 44.5%.
Cc1ccccc1N1CCN(C2CCCN(C(=O)c3cn4c(C)cccc4n3)C2)CC1 (stereo not drawn) was tested, and the inhibition was 22.3%.
For OCCN1CCN(C(=S)c2ccc(-c3ccccc3)cc2)CC1, the inhibition was 71.4% (active).
S=c1[nH]nc(-c2cccs2)n1/N=C/c1cn(-c2ccccc2)nc1-c1ccc(Cl)cc1 showed an inhibition of -132%.
Work on O=C(Nc1nccs1)C1CCCN1S(=O)(=O)c1cccc2cccnc12 (stereo not drawn) yielded an inhibition of 2.7%.
Work on COC(=O)c1sccc1NC(=O)CC1C(=O)NCCN1C(=O)Nc1ccc(F)cc1F (stereo not drawn) yielded an inhibition of 31.6%.
In the case of N#Cc1c(-c2ccccc2)cc(-c2ccccc2)nc1SCC(=O)O, the inhibition is reported as -12.1%.
For CCOc1ccc(C(C)=O)cc1CSc1nnc(-c2ccncc2)n1CCOC, the inhibition was -31.5%.
With COc1ccc(CN2CCC(n3nccc3NC(=O)CCCc3ccccc3)CC2)cc1C the inhibition was 37.7%.
With S=c1[nH]ccn1-c1ccc(Cl)cc1 the inhibition was -13%.
For COc1cc(CN2CCC(n3nccc3NC(=O)CCCc3ccccc3)CC2)ccc1O, the inhibition was -5%.
In the case of CC1CCCC(NC(=O)CSc2nccn2C)C1C (stereo not drawn), the inhibition is reported as 92.3% (active).
In the case of N#CCSc1nc2ccc(N3CCOCC3)cc2c(=O)n1CCc1ccccc1, the inhibition is reported as 81.7% (active).
CCCCn1c(=S)[nH]c2cc(S(=O)(=O)N3CCCCC3)ccc21 was tested, and the inhibition was 99.7% (active).
For O=C(Nc1ccc([N+](=O)[O-])cc1)OCCc1ccccn1, the inhibition was 17.9%.
Compound CCCCn1c(SCC(=O)N2CCC(C(=O)OCC)CC2)nc2cc(S(N)(=O)=O)ccc21 has an inhibition of 1.5%.
Compound CCCCCC(O)(CCN1CCCCC1)c1ccccc1 (stereo not drawn) has an inhibition of 43.7%.
Cc1cccc(N(C)C(=O)c2cc(S(=O)(=O)N3CCCCC3)c[nH]2)c1 showed an inhibition of 25.4%.
With O=C(O)CC1(CC(=O)Nc2cccc(C(F)(F)F)c2)CCCC1 the inhibition was 24%.
CN(Cc1c(F)cccc1Cl)S(=O)(=O)c1cccs1 gave an inhibition of -15.8%.
CSCCC(NC(=O)COc1ccccc1)C(=O)OCC(=O)c1cc2ccccc2o1 (stereo not drawn) gave an inhibition of 0.2%.
With O=C(C1CC1)N1N=C2CCCCC2C1(O)C(F)(F)F (stereo not drawn) the inhibition was 60.9% (active).
Cc1cc(C)c(OCC(=O)N/N=C/c2ccco2)c(C)c1 was tested, and the inhibition was -1.4%.
CC1(C)NC(=O)N(CC(=O)Nc2cc(C(F)(F)F)cc(C(F)(F)F)c2)C1=O was tested, and the inhibition was 24%.
With Fc1cccc(Cc2noc(CN3CCN(c4cnccn4)CC3)n2)c1 the inhibition was 62.8% (active).
Cn1cc(S(=O)(=O)Nc2ccc(Cl)cc2Cl)c(=O)n(C)c1=O was tested, and the inhibition was 20.2%.
In the case of CCc1ccc(/C=N/NC(=O)c2nnn(-c3nonc3N)c2CN2CCc3ccccc32)cc1, the inhibition is reported as 23.3%.
CCOc1cccc(C(=O)Nc2nnc(-c3cccs3)s2)c1 was tested, and the inhibition was 8.6%.
O=C(NCc1ccc(Cl)cc1)c1cc(=O)nc2sc(-c3ccccc3)nn12 was tested, and the inhibition was 19.7%.
C[N+]1(CCNC(=O)/C=N/O)CCCCC1 was tested, and the inhibition was 91.1% (active).
For COc1ccc2c(c1)C(NS(=O)(=O)OCC(Cl)(Cl)Cl)CCC2 (stereo not drawn), the inhibition was -7.3%.
Cc1nn(C)c(C)c1C(C)NC(=O)c1ccc(OC2CCN(Cc3ccccn3)CC2)cc1 (stereo not drawn) showed an inhibition of 18.5%.
For Cc1cccnc1NC(=O)c1cccc(S(=O)(=O)N2CCN(c3ccc(F)cc3)CC2)c1, the inhibition was 27%.
Cc1cccc(NS(=O)(=O)c2ccc(-c3cnc(C4CC4)o3)cc2)c1 gave an inhibition of 36.8%.
Cc1ccc(S(=O)(=O)Cc2cc(-c3ccc(Cl)cc3)no2)cc1 was tested, and the inhibition was 65.8% (active).
In the case of COc1cc(NC(=O)CN(C)S(=O)(=O)c2ccc3nc(C)sc3c2)cc(OC)c1, the inhibition is reported as -3%.
Cc1ccc(C(=O)N(CC(=O)NC2CCCC2)c2ccc(F)cc2)s1 gave an inhibition of 40.5%.
CC(C)[C@@H]1COC(c2cccc(C3=N[C@H](C(C)C)CO3)c2)=N1 gave an inhibition of -1.7%.
In the case of Oc1ccccc1CN1CCN(C(c2ccccc2)c2ccccc2)CC1, the inhibition is reported as 34.3%.
